Data reported in PubChem BioAssay (NCI).
Compounds without any hit were thinned out: in the full panel of roughly 83,000, 20% have a hit.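 For each line, cells grew in 96-well plates with the test compound present at a single concentration for 48 hours.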 Values without a mark were called inactive. Active and inactive are the calls of the source. How the source made its calls: active means growth percent below 10; inactive means the rest.

Test system: SW-620 colon
Experiment: NCI-60 one-dose screen, 48 h (100 = growth as untreated, 0 = no growth, -100 = all killed)
Conditions: 10 µM unless noted

Row | SMILES | growth
1 | COc1ccc(N2CCN(C(=O)CSc3ccc(-c4nc5cc(C)c(C)cc5[nH]4)cn3)CC2)cc1 | 85.5%
2 | COc1ccc(Cn2cc3c(c2-c2ccccc2)CCCc2cnoc2-3)cc1 | 28.2%
3 | O=C1Nc2ccc(Cl)cc2/C1=C/c1ccc(OCc2ccc(Br)cc2F)cc1 | 97.8%
4 | Nc1nc(-c2cccc([N+](=O)[O-])c2)c(N=Nc2ccccc2Cl)s1 | 54.7%
5 | Oc1ccc(-c2nnc(SCc3ccc(O)c4ncccc34)o2)cc1 | 16.3%
6 | Oc1ccc(CSc2nnc(-c3ccccc3)n2-c2ccccc2)c2cccnc12 | 11.6%
7 | Oc1ccc(-c2nnc(SCc3ccc(O)c4ncccc34)n2-c2ccccc2)cc1 | 16.4%
8 | O=C1[C@@H]2Cc3c([nH]c4ccccc34)[C@H](c3c(Cl)cccc3Cl)N2C(=O)CN1C1CCN(Cc2ccccc2)CC1 | 10.6%
9 | CC1COc2c(N3CCN(C)CC3)c(F)cc3c(=O)c(C(=O)N/N=C/c4cc[nH]c4)cn1c23 (stereo not drawn) | -46.4% (active)
10 | COc1cc(C(=O)C[n+]2ccc3ccccc3c2)cc(OC)c1OC | 94%
11 | O=C(NNc1nc2cc(F)cc(F)c2n2cccc12)c1ncccn1 | 21.6%
12 | O=C(N/N=C\c1ccc(Cl)cc1)c1ccc2nc(-c3ccc(Br)cc3)[nH]c2c1 | -49.3% (active)
13 | C=CCn1c(SCC(=O)Nc2cccc(C(=O)/C=C/c3ccc(C)cc3)c2)nc2ccccc2c1=O | 67.5%
14 | CCOC(=O)c1c(NCC(=O)Nc2ccc(Br)cc2)sc2c1CCCC2 | 8.98% (active)
15 | O=c1[nH]c(CNc2ccc(NCc3c(-c4ccccc4)no[n+]3[O-])cc2)nc2c1cnn2-c1ccccc1 | 92.8%
16 | CCNC(=O)Oc1ccc(/C(=C(/C)c2ccccc2)c2ccc(OCCN3CCCC3)cc2)cc1 | 80.3%
17 | O=C(CCCCCCN1CC(=O)N2[C@@H](c3ccccc3)c3[nH]c4ccccc4c3C[C@H]2C1=O)NO | 38.7%
18 | Cc1cc(-c2ccc3nc(N)sc3c2)nc2ccc3[nH]ncc3c12 | 15.7%
19 | CCN1C(=O)N(CC)C2SC(N/N=C/c3ccccc3F)=NC21 (stereo not drawn) | 19%

Row | SMILES | growth
20 | COc1ccc(NC2=C(Cl)C(=O)C(C)=C(C)C2=O)cc1 | 94.3%
21 | Oc1ccccc1-c1nnc(SCc2ccc(O)c3ncccc23)n1-c1ccccc1 | 14.9%
22 | Cc1ccc(NC(=O)c2cc(/C=C/C(=O)NO)cc(C(F)(F)F)c2)cc1Nc1nccc(-c2cccnc2)n1 | -38.8% (active)
23 | Cc1nn(-c2ccc(Br)cc2)c2nc(CCl)[nH]c(=O)c12 | 110%
24 | CCn1c2ccc(/C=N/NS(=O)(=O)CCN(C)C)cc2c2cc(/C=N/NS(=O)(=O)CCN(C)C)ccc21 | 90.8%
25 | CC(C)Sc1nc(NC2CC2)c(C#N)c(-c2ccccc2)n1 | 82.6%
26 | CCOC(=O)c1nn(-c2ccccc2)c(=O)c2c(N)c(C#N)c(-c3cccs3)cc12 | 79.3%
27 | COc1cc(/C=N/n2cnc3oc(-c4ccccc4)cc3c2=N)cc(CN2CCCC2)c1O | -59.4% (active)
28 | Oc1ccccc1/C=N/Nc1nc(N/N=C/c2ccccc2O)nc(N2CCOCC2)n1 | 38.5%
29 | O=C1C[C@@H](c2ccccc2)Oc2c(Cc3ccccc3O)c(O)c(Cc3cc(Cc4cc(Cc5ccccc5O)ccc4O)ccc3O)c(O)c21 | 99.3%
30 | N/C(=N\OC(=O)CSc1nc2ccccc2s1)c1ccc(Cl)cc1 | 98%
31 | O=C(NNc1nc2cc(F)cc(F)c2n2cccc12)c1ccncn1 | 20.8%
32 | CCCC(=O)NC(c1cccnc1)c1cc(Cl)c2cccnc2c1O (stereo not drawn) | 26%
33 | COc1cc(-c2nc(SCc3ccc(C)cc3)[nH]c(=O)c2C#N)ccc1OCc1ccccc1 | 107%
34 | Cc1nn(-c2ccccc2)cc1/C=N/Nc1nc(Nc2ccccc2)nc(Nc2ccc(S(N)(=O)=O)cc2)n1 | -14.3% (active)
35 | COc1cc2c3c(n(CCCNC4CCCCC4)c(=O)c2cc1OC)-c1cc2c(cc1C3=O)OCO2 | -76.8% (active)
36 | COc1cc(O)c2c(c1)/C=C/C[C@H](O)[C@H](O)C(=O)/C=C\C[C@H](C)OC2=O | -9.76% (active)
37 | COc1cc(C2CC(c3ccc(Nc4nc(NCCO)nc(Nc5ccc(Cl)cc5)n4)cc3)=Nc3c(N)nc(N)nc3N2)cc(OC)c1OC (stereo not drawn) | 51.6%
38 | O=C(c1ccc(O)cc1)[C@@H]1[C@@H]2CCCN2[C@@]2(C(=O)N(C(=O)c3ccc(F)cc3)c3ccccc32)[C@H]1c1ccc(F)cc1 | 113%
